The AC50 is the midpoint of the concentration-response curve, whichever way the signal moves.

Activity calls are given as the source filed them. Rule for the calls: active = hit-call score of the fitted dose curve at least 0.9, where 1 is the maximum; inactive = score below 0.9.

This assay can be described thus: ATG_GLI_CIS: Attagene CIS-FACTORIAL HepG2 Assay for human Zinc Finger Protein GLI1 (AID 2282945). The settings on record: HepG2, Attagene cis-factorial reporter mRNA, GLI element; actives raise or lower the signal. The gist of the method:
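Bidirectional curve fits relative to DMSO, using reporter mRNA levels from RT-PCR plus capillary electrophoresis. Cells were HepG2 transiently carrying cis-regulated reporter constructs, harvested 24 h after dosing.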
Turning to `OC[C@@H](O)[C@H]1O[C@@H]2O[C@H](C(Cl)(Cl)Cl)O[C@@H]2[C@H]1O`, the molecule was called inactive.

As to `O=C(Cc1ccccc1)OCCc1ccccc1`, the call was inactive.

With `CCC[N+](CCC)(CCC)CCC`, the call was inactive.

As to `N#Cc1ccccc1Cl`, the outcome was inactive.

Consider `Cc1cc(C(C)(C)c2ccc(O)c(C)c2)ccc1O`, for which the AC50 was 74.7 µM (active).

For the molecule `C#CCO`, the call was inactive.

For the molecule `O=NN1CCOCC1`, the result was inactive.

`CCCSP(=S)(OCC)Oc1ccc(Cl)cc1Cl` (stereo unspecified): the molecule was classed as inactive.

As to `COCCl`, the molecule was classed as inactive.

Take `CNC(=O)O/N=C/C(C)(C)S(C)(=O)=O`: the molecule was called inactive.

`c1cc[c]([Sb]([c]2ccccc2)[c]2ccccc2)cc1`: the outcome was inactive.

Consider `CN(N=O)C(N)=O`, for which the molecule was classed as inactive.

Turning to `CCC[CH2][Sn]([CH2]CCC)([CH2]CCC)[CH2]CCC`, the molecule was called inactive.

Regarding `CC(c1ccccc1)(c1ccc(O)cc1)c1ccc(O)cc1`, the outcome was inactive.

As to `C[CH2][Hg][S]c1ccccc1C(=O)O`, the molecule was classed as inactive.

For `O=C(Nc1ccc(Br)cc1)c1cc(Br)cc(Br)c1O`, the AC50 was 168 µM (active).

In the case of `COC(F)(C(F)(F)C(F)(F)F)C(F)(C(F)(F)F)C(F)(F)F` (stereo unspecified), the outcome was inactive.

Take `Clc1cccc(Cl)c1`: the molecule was called inactive.

For the molecule `CC1CC(=O)O1` (stereo unspecified), the molecule was called inactive.

As to `CCCCCCCCCCCCBr`, the molecule was called inactive.

For `Cc1ccc2nc3sc(=O)sc3nc2c1`, the molecule was called inactive.

Regarding `ClCCCCl`, the call was inactive.

Regarding `Brc1c(Br)c(Br)c(Oc2c(Br)c(Br)c(Br)c(Br)c2Br)c(Br)c1Br`, the result was inactive.

Consider `Clc1cccc(Cl)c1Cl`, for which the outcome was inactive.

For `CC(C)(c1ccc(O)c(-c2ccccc2)c1)c1ccc(O)c(-c2ccccc2)c1`, the molecule was called inactive.

For the molecule `Clc1cnc(Oc2ccc(Oc3ncc(Cl)cc3Cl)cc2)c(Cl)c1`, the molecule was classed as inactive.

Values taken from PubChem BioAssay (EPA / NIEHS).
